Test results as given in the supplement of paper PMC6555819.

How the values were obtained:
Assay in all cases: PBM binding z-score (relative to random genomic background probes); higher = stronger binding; sequences stand for … in GC…GCGATTGACAGCGTAGAATGAAGG
[1] = test system: FXR:RXRa (NR concentration 270 nM, RXRa partner concentration 90 nM)
Outline: (§1)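 Probes were double-stranded and carried 34-nt variable regions with direct-repeat seeds, single-nucleotide variants, half-site ablations and random human genomic background sequences, printed on custom Agilent 4×180K protein-binding microarrays. Arrays were incubated 1 h with ligand-free nuclear receptor dimers in PBS pH 7.4, 2% milk, 0.02% Triton X-100, 1 mM DTT, 0.2 mg/mL BSA and 0.4 mg/ml salmon testes DNA. Antibodies against each partner (one per run) detected binding, and scanned fluorescence was regression-normalized. Binding z-scores use the random background probes as reference.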

[2] = test system: LXRa:RXRa (NR concentration 270 nM, RXRa partner concentration 90 nM)
Outline: as §1

[3] = test system: LXRa homodimer (NR concentration 270 nM)
Outline: as §1

[4] = test system: LXRb:RXRa (NR concentration 270 nM, RXRa partner concentration 90 nM)
Outline: as §1

[5] = test system: LXRb homodimer (NR concentration 270 nM)
Outline: as §1

[6] = test system: PPARa:RXRa (NR concentration 270 nM, RXRa partner concentration 90 nM)
Outline: as §1

[7] = test system: PPARg:RXRa (NR concentration 180 nM, RXRa partner concentration 90 nM)
Outline: as §1

[8] = test system: PPARg:RXRa 270nM:90nM, anti-RXR (NR concentration 270 nM, RXRa partner concentration 90 nM)
Outline: as §1

[9] = test system: PPARg:RXRa 30nM:10nM, anti-RXR (NR concentration 30 nM, RXRa partner concentration 10 nM)
Outline: as §1

[10] = test system: PPARg:RXRa 90nM:30nM, anti-RXR (NR concentration 90 nM, RXRa partner concentration 30 nM)
Outline: as §1

Sequence | PBM binding z-score [1] | PBM binding z-score [2] | PBM binding z-score [3] | PBM binding z-score [4] | PBM binding z-score [5] | PBM binding z-score [6] | PBM binding z-score [7] | PBM binding z-score [8] | PBM binding z-score [9] | PBM binding z-score [10]
CGTCCAAGTTCAAGGTAACGTAACAGAAAGCAGC | 2.88 | 2.37 | 0.562 | 1.53 | 0.319 | 2.68 | 1.17 | 1.4 | 0.382 | 1.04
CTGACTGGGGCAAGGTTACCATAACGCACAGCCA | 0.457 | 0.792 | -0.00434 | 1.54 | -0.221 | 2.63 | 4.03 | 4.4 | 1.45 | 3.67
GCGACTGGGGCATCAGCAGGTGACCATAACTTAA | -0.501 | -0.679 | -0.385 | 0.223 | -1.22 | 0.831 | 0.922 | 0.832 | -0.507 | -0.0151
CGAACTAGGTCACAACAGGACAGTGAAGGATGAT | 3.29 | 4.76 | 0.422 | 2.17 | 0.119 | 4.65 | 7.81 | 6.57 | 3.9 | 6.22
TAGCCTAGGTCATGGGCCAGTAAACCACGCGAAC | 4.54 | 3.68 | 0.175 | 2.43 | -0.182 | 4.46 | 3.46 | 3.97 | 1.13 | 2.88
TTACCAAAGTGAAGGTCGTTGATCCCTCTGTAGA | 2.06 | 2.07 | -0.0239 | 1.33 | -0.489 | 1.15 | -0.21 | 0.882 | 0.58 | 0.768
CTCGAACGGTCGGTTGAGGTGAGTATACGGATAA | 0.102 | -0.565 | -0.727 | -0.59 | -0.761 | -0.3 | -0.199 | -0.622 | -0.623 | -0.601
CCTAGCATGCCAATCTGGGTCACTCAAGGCTTGA | 0.636 | 1.12 | -0.371 | 0.998 | -0.652 | 3.3 | 2.23 | 2.25 | -0.035 | 1.26
GCTTTTAGTTGAAAGGGCAACCGAATGATTCTCG | 0.288 | 0.561 | -0.0833 | 0.53 | 0.106 | 2.2 | 2.24 | 4.03 | 1.85 | 3.97
TGAATGAGTTTATAAGATCAGGGAACGTTGCAAA | -0.262 | -0.382 | -0.288 | -0.209 | -0.337 | 0.00137 | 0.119 | 0.389 | 0.73 | 0.5
ATCTCTAGGTTACAAGTTCAGTGAAAGAGAGGAC | 1.64 | 2.33 | 1.68 | 1.55 | 1.77 | 2.51 | 2.72 | 3.25 | 1.77 | 2.97
TCAGACAGGTGAAGGAAACTCAGGTACGCAGTCG | 0.911 | 1.04 | 0.00488 | 0.561 | 0.0545 | 1.05 | 0.717 | 2.37 | 4.29 | 3.32
CAAACTAGGTCACCGGAAGGTCGAAGTCCGCATG | 4.63 | 4.34 | 1.21 | 3.06 | 0.673 | 5.6 | 9.2 | 7.5 | 5.41 | 7.33
TCATATAGGTAAATGCTAGGTGAAAGGCCGATCT | 0.626 | 1.07 | 0.239 | 0.994 | 0.0512 | 1.93 | 1.81 | 3.17 | 3.62 | 3.95
CGTCCAAGGTCAGAGAGGGCAGTGAATGCCGAGT | 5.26 | 3.77 | 0.447 | 2.71 | -0.0412 | 4.26 | 2.13 | 2.88 | 0.148 | 1.46
TCTAGCATGCCAGAGGGTCACTCAAGAGGTACGG | 0.892 | 0.929 | -0.463 | 1.43 | -1.1 | 2.5 | 1.02 | 1.69 | 1.89 | 1.76
TCTTGTAGATCCAGCAGGTTAAGAAAGCCTGAGT | 0.108 | 0.186 | -0.293 | 0.284 | -0.208 | 0.342 | -0.483 | 1.03 | 2.62 | 1.84
CGTCCAAGGTCAAGGTCAGCGAAAGAGACTCGAA | 7.53 | 5.5 | 1.11 | 4.65 | 0.78 | 5.89 | 6.76 | 6.42 | 3.23 | 5.28
CCTACTGGGCCAAGGACATTGATCAGTCAAAGCA | -0.284 | -0.572 | -0.118 | -0.778 | -0.99 | -0.141 | 0.757 | 0.967 | 0.164 | 0.46

Sequence | PBM binding z-score [1] | PBM binding z-score [2] | PBM binding z-score [3] | PBM binding z-score [4] | PBM binding z-score [5] | PBM binding z-score [6] | PBM binding z-score [7] | PBM binding z-score [8] | PBM binding z-score [9] | PBM binding z-score [10]
TCTTGTAGATCAAAGGTTAAGAGAGCCGAAGCCT | 1.58 | 1.77 | 0.0362 | 1.91 | -0.272 | 4.75 | 8.74 | 8.28 | 8.05 | 8.92
ATACCAAGGTGATCGTTAGGTCGTTGATACTAAC | 1.05 | 0.551 | 0.24 | 0.374 | -0.0967 | 0.452 | 0.242 | 0.192 | -0.144 | -0.131
TGTTGTAGATCAGCAGGTTAAGAAAGCTGGCCAA | -0.297 | -0.297 | -0.591 | -0.397 | -0.822 | -0.205 | -0.588 | 0.116 | -0.287 | -0.0252
CCTACTGGGCCAAAGGTTATTGATTCCAATGCTC | 0.648 | 1.32 | 0.345 | 1.76 | -0.363 | 5.33 | 10.4 | 9.22 | 8.72 | 10.5
CCTAGCAGGCCACTCTGGGTCACTCAAGGCTTGA | 1.22 | 4.55 | 0.221 | 1.91 | -0.897 | 2.33 | 0.363 | 0.663 | -0.56 | 0.0943
CAAACTAGGTCAAGAGCTCAAAGTCCGCTTCCCG | 3.7 | 2.48 | 0.129 | 1.63 | 0.0048 | 4.61 | 7.37 | 6.8 | 4.34 | 6.56
CCTAGCAGGCCAATCTCGGTCACTCAAGGCTTGA | 0.604 | 2.68 | 0.339 | -0.0855 | -0.585 | 0.406 | -0.312 | -0.384 | -1.26 | -0.439
TCGAGTCGGTTACCAATGGGGCATTCAGCTTTCT | -0.293 | -0.101 | -0.421 | 0.26 | -0.784 | 0.0956 | -0.641 | 0.163 | 0.773 | 0.526
CCAGACACGTGAGAAGGTAACTCAGCCTCGATTA | -0.22 | -0.083 | -0.348 | -0.3 | -0.11 | -0.534 | 0.37 | -0.804 | -0.82 | -0.704
TTACCAAGGTGAAAGTCGTTGATCCCTCTGTAGA | 0.729 | 0.757 | -0.418 | 0.587 | -0.747 | 2.1 | 0.615 | 1.61 | 0.371 | 1.12
GCTGCTAGGTCAGGTAGGTCAGCTAACGGGTACG | 2.1 | 1.72 | 0.0186 | 1.43 | -0.161 | 2.41 | 1.45 | 2.19 | -0.0602 | 1
TCTGCTAGATCAGTTGGTCAGCTAACGAGCTGCC | -2.98 | -0.794 | -1.07 | -0.988 | -0.764 | -0.465 | -0.552 | 0.389 | 1.24 | 0.547
TGTCAAAGTTCAAAGGTAACGTAAGTATCCACAC | 6.82 | 6.64 | 4.55 | 4.83 | 2.02 | 5.9 | 8.46 | 7.64 | 5.11 | 7.32
TAGCCTAGGTCTTTGGGCCAGTATAGTACGCATC | -0.684 | -0.824 | -0.792 | -0.788 | -0.858 | -1.04 | 0.0223 | -0.571 | -0.609 | -0.513
CGAACTAGGTCATAACAGGACAGTGAAGGATGAT | 3.19 | 4.15 | 0.43 | 1.95 | 0.0725 | 4.26 | 6.94 | 6.14 | 3.52 | 5.3
CCTTACGGGTCACTCCAGGTTATAGCGTCGGAGT | 5.26 | 7.75 | 1.89 | 5.52 | 0.0674 | 4.65 | 3.13 | 3.94 | 1.17 | 2.7
TGTTGTAGATCAACAGGAGGTTAAGAAAGATCGA | 0.0129 | 0.966 | 0.018 | 0.701 | -0.0946 | 0.963 | -0.033 | 0.456 | 0.304 | 0.492
GCATATAGTTAATACAAGGTGAAAGTCCGATTGT | 0.799 | 0.553 | 0.623 | 0.44 | -0.202 | 0.488 | 0.801 | 0.639 | 0.496 | 0.653
ATCGAAAGGTCGACGAGGTGAGTCTACACCGTTT | 4.73 | 3.39 | -0.244 | 2.47 | 0.381 | 4.55 | 2.93 | 3.2 | 0.846 | 1.9
